# In ChEMBL document CHEMBL3988442, “University of Dundee, Small-Polar-MMV Screening Library” (2021):
# For part of these data: Entries with a potency or affinity are not part of this list.
# Assays:
# Set-up in all cases: scale not given: direction of the effect not stated beside the values
# [1] = biological target: Protein translocase subunit SecA (Escherichia coli (strain K12)) (UniProt P10408); test: Assay to Identify E. coli SecA ATPase Inhibitors; format: functional; settings: 30 µM
# [2] = biological target: T1, Ubiquitin-activating enzyme e1, putative (Leishmania donovani (strain BPK282A1)) (UniProt E9BSI1); test: Leishmania donovani Ubiquitin Activating Enzyme (LdE1); format: functional; settings: 30 µM
# T1 sequence (whole entry): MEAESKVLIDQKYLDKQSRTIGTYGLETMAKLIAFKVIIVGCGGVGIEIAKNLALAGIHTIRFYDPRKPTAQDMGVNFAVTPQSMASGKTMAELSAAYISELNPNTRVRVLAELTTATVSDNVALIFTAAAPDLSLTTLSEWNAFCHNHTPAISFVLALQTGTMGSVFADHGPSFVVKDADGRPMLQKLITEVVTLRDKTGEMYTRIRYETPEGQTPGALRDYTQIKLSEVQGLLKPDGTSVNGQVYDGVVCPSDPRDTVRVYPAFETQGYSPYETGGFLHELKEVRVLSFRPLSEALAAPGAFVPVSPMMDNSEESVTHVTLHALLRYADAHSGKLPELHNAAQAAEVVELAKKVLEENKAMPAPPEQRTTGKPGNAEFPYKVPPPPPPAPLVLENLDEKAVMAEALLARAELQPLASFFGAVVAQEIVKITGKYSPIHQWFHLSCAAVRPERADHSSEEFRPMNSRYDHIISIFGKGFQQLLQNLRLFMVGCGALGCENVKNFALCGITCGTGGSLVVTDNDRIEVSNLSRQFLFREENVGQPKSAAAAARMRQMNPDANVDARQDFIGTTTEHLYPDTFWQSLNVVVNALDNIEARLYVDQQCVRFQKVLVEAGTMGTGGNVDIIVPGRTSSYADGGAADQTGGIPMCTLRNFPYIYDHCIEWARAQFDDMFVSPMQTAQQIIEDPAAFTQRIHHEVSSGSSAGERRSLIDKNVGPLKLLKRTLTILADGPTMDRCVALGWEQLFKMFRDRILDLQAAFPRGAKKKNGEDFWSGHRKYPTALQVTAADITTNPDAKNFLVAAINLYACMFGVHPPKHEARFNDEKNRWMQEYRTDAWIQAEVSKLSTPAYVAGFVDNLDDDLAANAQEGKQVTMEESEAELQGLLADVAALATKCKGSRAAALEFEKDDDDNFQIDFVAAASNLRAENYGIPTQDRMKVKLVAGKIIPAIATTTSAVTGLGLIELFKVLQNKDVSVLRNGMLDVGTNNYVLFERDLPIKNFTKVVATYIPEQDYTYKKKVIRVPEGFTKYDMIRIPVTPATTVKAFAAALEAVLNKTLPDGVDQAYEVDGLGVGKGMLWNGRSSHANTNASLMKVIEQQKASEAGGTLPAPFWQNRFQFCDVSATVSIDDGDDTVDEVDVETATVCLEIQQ
# [3] = biological target: Sialic acid-binding Ig-like lectin 9 (Homo sapiens) (UniProt Q9Y336); test: Hs-Siglec9 ALPHAscreen SOP 20170721; settings: 10 µM
# Sequence of Sialic acid-binding Ig-like lectin 9 (Homo sapiens) (Q9Y336 whole entry): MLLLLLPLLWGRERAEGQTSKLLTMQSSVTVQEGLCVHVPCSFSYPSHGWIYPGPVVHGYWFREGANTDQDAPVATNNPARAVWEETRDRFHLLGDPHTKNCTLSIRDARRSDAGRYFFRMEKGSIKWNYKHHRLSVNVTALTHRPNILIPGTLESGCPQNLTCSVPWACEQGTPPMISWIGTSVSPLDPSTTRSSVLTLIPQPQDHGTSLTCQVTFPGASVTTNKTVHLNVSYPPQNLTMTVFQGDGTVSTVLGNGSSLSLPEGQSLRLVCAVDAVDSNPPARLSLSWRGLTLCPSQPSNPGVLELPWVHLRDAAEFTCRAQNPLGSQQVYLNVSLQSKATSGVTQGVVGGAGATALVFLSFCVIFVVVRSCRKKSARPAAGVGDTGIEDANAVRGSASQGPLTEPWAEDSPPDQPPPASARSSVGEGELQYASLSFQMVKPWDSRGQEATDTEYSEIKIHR
# Trypanosoma cruzi = test: Trypanosoma cruzi phosphomannomutase and mannose-1-phosphate guanylyltransferase assay; format: functional; settings: 10 µM
# [4] = biological target: T2, Arginase-2, mitochondrial (Homo sapiens) (UniProt P78540); test: in vitro enzyme assay to detect the production of urea directly proportional to the activity of Arginase II; format: functional; settings: 33.3 µM; further: in the data most compounds retested in dose-response had high values
# T2 sequence (whole entry): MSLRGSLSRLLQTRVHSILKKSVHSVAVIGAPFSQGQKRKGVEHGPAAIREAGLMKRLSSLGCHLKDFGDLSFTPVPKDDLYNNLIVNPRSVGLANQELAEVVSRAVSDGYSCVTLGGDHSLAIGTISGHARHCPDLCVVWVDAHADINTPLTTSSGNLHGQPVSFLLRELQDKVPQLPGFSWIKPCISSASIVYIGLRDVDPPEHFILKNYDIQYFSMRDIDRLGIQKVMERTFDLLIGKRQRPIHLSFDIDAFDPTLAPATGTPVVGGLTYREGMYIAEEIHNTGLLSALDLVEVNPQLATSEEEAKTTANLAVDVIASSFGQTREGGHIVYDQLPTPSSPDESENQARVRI
# [5] = biological target: T3, Proteasome subunit beta (Trypanosoma cruzi) (UniProt O96673); test: Trypanosoma cruzi proteasome chymotrypsin-like activity (TcProtChymo) assay.; further: in the data most compounds retested in dose-response had high values; format: functional; settings: 9.37 µM
# T3 sequence (whole entry): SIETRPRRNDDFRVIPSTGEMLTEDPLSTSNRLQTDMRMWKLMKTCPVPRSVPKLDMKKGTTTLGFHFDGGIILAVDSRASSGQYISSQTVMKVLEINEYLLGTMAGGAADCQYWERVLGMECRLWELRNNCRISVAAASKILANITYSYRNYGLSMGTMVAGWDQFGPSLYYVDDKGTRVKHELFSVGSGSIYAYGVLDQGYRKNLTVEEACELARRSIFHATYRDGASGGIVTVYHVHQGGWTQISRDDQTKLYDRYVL
# Homo sapiens = species: Homo sapiens; test: To identify inhibition of the IFN signalling (Jak-Stat) pathway via expression of an eGFP reporter gene under the control of an IFN-stimulated response element (ISRE) containing MxA promoter.; format: functional; settings: 30 µM
# [6] = biological target: T4, Tyrosyl-tRNA synthetase, putative (Trypanosoma cruzi (strain CL Brener)) (UniProt Q4DSP6); test: Trypanosoma cruzi tyrosyl tRNA synthetase (TcYRS) _High Tyrosine SOP; format: functional; settings: 30 µM; further: in the data most compounds retested in dose-response had high values
# T4 sequence (whole entry): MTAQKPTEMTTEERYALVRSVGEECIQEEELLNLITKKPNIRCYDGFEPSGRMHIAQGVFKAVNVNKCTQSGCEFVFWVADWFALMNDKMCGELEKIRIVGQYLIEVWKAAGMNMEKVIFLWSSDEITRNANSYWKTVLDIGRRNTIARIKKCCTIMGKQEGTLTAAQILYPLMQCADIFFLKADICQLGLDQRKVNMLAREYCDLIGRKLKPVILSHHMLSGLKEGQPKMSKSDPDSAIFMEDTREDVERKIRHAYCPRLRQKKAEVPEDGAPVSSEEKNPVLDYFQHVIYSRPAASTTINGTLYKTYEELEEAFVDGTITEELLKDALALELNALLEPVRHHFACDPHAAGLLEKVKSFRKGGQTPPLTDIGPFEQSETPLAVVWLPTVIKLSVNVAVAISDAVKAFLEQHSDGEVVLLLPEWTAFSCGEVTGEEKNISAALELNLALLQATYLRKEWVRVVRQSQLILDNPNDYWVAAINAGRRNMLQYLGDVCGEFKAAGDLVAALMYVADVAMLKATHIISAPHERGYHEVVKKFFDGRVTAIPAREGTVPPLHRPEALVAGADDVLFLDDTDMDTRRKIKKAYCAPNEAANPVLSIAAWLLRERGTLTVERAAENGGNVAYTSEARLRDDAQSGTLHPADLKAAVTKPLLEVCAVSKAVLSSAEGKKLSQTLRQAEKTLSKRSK
# [7] = biological target: T4, Tyrosyl-tRNA synthetase, putative (Trypanosoma cruzi (strain CL Brener)); test: Trypanosoma cruzi tyrosyl tRNA synthetase (TcYRS) SOP; format: functional; settings: 30 µM
# [8] = biological target: Chromo domain-containing protein 1 (Saccharomyces cerevisiae (strain ATCC 204508 / S288c) (Baker's yeast)) (UniProt P32657); test: ScCHD-1 Enzyme Inhibition Assay; format: functional; settings: 30 µM; further: in the data most compounds retested in dose-response had high values
# Sequence of Chromo domain-containing protein 1 (Saccharomyces cerevisiae (strain ATCC 204508 / S288c) (Baker's yeast)) (P32657 whole entry, the tested form may be a part): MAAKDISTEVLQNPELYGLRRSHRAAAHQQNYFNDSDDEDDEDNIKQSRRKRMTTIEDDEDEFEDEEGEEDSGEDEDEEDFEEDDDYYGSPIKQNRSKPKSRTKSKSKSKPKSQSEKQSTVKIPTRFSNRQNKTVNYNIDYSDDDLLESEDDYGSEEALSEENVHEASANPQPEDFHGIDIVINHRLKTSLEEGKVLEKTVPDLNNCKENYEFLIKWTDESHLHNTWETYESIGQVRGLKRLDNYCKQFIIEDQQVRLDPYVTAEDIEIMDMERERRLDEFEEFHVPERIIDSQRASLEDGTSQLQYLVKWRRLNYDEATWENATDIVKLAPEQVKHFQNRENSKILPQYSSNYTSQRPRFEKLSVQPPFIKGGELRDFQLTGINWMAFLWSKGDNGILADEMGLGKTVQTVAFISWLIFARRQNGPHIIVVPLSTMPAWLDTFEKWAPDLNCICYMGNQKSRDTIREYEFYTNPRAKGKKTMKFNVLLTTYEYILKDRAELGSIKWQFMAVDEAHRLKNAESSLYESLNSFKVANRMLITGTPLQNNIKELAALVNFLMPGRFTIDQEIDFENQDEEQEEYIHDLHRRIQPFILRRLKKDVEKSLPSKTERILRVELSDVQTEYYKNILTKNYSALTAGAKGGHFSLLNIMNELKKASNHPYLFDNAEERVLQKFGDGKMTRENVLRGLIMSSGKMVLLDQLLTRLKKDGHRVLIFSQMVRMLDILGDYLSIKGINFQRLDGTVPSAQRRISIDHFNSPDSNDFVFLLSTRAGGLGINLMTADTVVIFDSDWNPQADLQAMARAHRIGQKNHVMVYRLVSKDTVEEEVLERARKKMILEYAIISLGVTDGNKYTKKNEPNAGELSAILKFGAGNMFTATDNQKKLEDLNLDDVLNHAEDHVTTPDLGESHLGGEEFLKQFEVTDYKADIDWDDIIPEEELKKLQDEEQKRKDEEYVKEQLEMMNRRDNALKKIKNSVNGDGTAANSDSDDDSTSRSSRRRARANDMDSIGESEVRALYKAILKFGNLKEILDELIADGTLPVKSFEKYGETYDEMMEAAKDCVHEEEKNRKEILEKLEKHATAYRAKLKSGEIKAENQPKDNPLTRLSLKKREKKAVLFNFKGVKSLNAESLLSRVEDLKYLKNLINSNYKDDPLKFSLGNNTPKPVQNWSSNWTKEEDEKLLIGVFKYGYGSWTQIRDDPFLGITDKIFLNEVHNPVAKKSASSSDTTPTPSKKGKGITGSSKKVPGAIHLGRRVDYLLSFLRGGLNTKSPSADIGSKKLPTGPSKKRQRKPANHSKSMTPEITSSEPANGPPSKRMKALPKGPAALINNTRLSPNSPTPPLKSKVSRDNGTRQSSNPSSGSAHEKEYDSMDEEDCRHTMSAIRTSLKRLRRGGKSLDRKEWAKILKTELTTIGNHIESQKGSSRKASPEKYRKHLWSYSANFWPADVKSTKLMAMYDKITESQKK
# Sequence of Protein translocase subunit SecA (Escherichia coli (strain K12)) (P10408 whole entry): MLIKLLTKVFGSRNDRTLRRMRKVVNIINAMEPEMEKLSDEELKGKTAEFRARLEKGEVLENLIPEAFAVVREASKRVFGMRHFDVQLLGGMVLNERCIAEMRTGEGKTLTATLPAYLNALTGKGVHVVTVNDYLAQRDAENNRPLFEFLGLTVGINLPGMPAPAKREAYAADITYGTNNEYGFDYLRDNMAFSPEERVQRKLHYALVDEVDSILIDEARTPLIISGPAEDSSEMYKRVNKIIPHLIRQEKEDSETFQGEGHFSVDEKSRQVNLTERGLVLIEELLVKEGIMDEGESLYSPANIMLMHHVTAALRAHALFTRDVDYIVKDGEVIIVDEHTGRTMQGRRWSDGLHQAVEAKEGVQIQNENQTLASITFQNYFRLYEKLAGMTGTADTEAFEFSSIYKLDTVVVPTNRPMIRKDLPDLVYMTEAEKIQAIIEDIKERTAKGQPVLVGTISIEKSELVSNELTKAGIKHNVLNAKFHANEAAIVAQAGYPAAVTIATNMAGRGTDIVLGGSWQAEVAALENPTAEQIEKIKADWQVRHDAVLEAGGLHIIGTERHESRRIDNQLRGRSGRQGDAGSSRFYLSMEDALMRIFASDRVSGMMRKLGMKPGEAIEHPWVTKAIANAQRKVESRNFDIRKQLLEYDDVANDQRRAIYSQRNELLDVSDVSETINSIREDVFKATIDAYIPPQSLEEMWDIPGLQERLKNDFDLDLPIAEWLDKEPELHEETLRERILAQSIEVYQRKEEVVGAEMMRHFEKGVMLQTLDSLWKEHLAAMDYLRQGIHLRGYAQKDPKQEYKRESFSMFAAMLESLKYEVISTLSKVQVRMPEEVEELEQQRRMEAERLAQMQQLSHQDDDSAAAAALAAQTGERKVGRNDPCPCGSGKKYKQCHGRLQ
Compound,Percent Effect [1] [%],Percent Effect [2] [%],Percent Effect [3] [%],Percent Effect (Trypanosoma cruzi) [%],Percent Effect [4] [%],Percent Effect [5] [%],Percent Effect (Homo sapiens) [%],Percent Effect [6] [%],Percent Effect [7] [%],Percent Effect [8] [%]
Cc1cc(NC(=O)CCN(CC2CCOC2)C2CC2)no1 (stereo not given),-3.2,21.3,-0.377,1.21,-2.22,10.3,8.07,3.68,15.4,-13.2
CCOc1ncccc1NC(=O)NC1CCCN(c2ncccn2)C1 (stereo not given),0.363,23.4,1.83,4.66,-8.4,13.3,8.06,11.8,30.6,-4.97
CC(=O)NCCC(=O)NCc1cccnc1-n1cnc2ccccc21,0.292,0,2.93,6.69,12.2,1.71,-5.79,-0.532,2.44,98.3
O=C1CC(c2ccco2)c2sc(C(=O)O)c(-c3ccccc3)c2N1 (stereo not given),-3.7,18.9,68.7,2.23,-3.85,27.7,-0.84,7.98,17.1,44.8
O=C(c1ccc2c(c1)OCO2)N1CCN(c2cnccn2)CC1,-4.95,12.8,-0.564,-1.6,4.51,10.2,16,5.26,13.2,-6.8
Cc1cccc(CN2C(=O)CCC23CCN(Cc2cccn2C)CC3)n1,-2.82,27.3,-0.409,-0.75,0.457,16.9,23.5,9.66,22.5,-11.1
CN(C(=O)CN1CCOC(Cn2cccn2)C1)c1nccs1 (stereo not given),-7.38,18.2,0.761,4.29,-4.71,11.8,-5.33,3.92,21.2,-15
CC(C)(C)n1ncc2c1NC(=O)CC2c1ccc(OCC(N)=O)cc1 (stereo not given),-6.78,5.41,-0.0971,0.097,1.75,11.8,-6.02,9.04,14.6,-0.195
Cn1nc2c(cc1=O)CN(Cc1nc(C(C)(C)C)no1)CC2,-2.61,29.3,6.04,1.41,4.88,6.19,21.4,1.58,2.56,-14.7
COCC1CC2(CCN(Cc3ccc(OC)cc3)CC2)CN1C(C)C (stereo not given),-6.15,-9.09,-0.064,-1.66,-4.05,0.0883,-19.4,0.526,2.56,1.65
O=C1COC2(CCN(C(=O)c3ccco3)CC2)CN1Cc1cccnc1,-3.74,14.3,-1.08,-2.25,-0.457,3.86,-5.38,7.73,15,-5.67
c1cc(-c2nc(CN3CCn4c(nnc4C4CC4)C3)cs2)cs1,0.225,-23.1,-7.08,3.47,-1.64,5.55,21.9,2.39,8.43,5.73
c1cnc(OCc2nnc3n2CCN(CC2CC2)C3)nc1,-6.05,1.3,5.56,2.04,-5.67,2.91,-10.7,3.68,7.69,2.01
O=C(CSC1CCc2ccccc2NC1=O)NCCc1ccco1 (stereo not given),-1.93,18.9,2.64,3.98,11.5,18,16.5,3.72,17.1,-0.493
O=C(c1cc(Cl)c2c(c1)OCCO2)N1CCCC(n2cncn2)C1 (stereo not given),-2.53,-5.33,5.05,0.402,1.77,1.78,6.76,-0.526,0,2.59
OC(COc1ccc(F)cc1)CN1CCC(Cn2cccn2)CC1 (stereo not given),0.447,18.2,8.44,0.933,-5.12,6.14,-5.99,10.8,23.5,-4.98
Cc1cnn(CC2CN(CC(=O)N(C)c3nccs3)CCO2)c1 (stereo not given),-4.67,8,4.67,0.201,-2.66,9.75,13.5,4.74,10.3,-8.81
COCCc1ncc(CN2CCC(Oc3ccccc3C)CC2)cn1,-2.3,17.3,7.21,1.58,-0.443,12.6,7.38,6.35,20,-22.7
O=C(CCSc1ccc(F)cc1)NS(=O)(=O)c1ccc2c(c1)OCCO2,-5.54,-10.3,-3.31,4.22,-2.05,13.1,1.97,-11,-1.21,-2.81
Cc1nn(C)c(N(C)C)c1CNC(C)c1cccc(OC(C)C)c1 (stereo not given),2.06,5.2,13.8,-0.746,-7.58,4.91,15.4,3.92,18.8,-11.9
O=C(NCCc1coc(-c2ccc(F)cc2)n1)NC1CCC(O)CC1 (stereo not given),-5.41,21.3,5.86,5.82,-0.887,15.7,6.59,5.79,15.4,-15.6
